Test results reported in ChEMBL document CHEMBL4513216, “Probing the Open Global Health Chemical Diversity Library for Multistage-Active Starting Points for Next-Generation Antimalarials” (ACS Infect Dis, 2020).
Hit rate of the full screen: of about 69,000 compounds, about 8,600 (12%) showed an effect of 50% or more. The full list was thinned out, with strong results kept by preference.

The compounds below were run on Plasmodium berghei (assay: Screen against P. berghei liver stage (PbLuc), transformed with Luciferase, at 10uM). Details: tested at 10 uM.
Type: functional, HepG2
`NC(=O)C1=NC2=NS(=O)(=O)c3ccccc3N2N1Cc1ccccc1Cl` showed an INHIBITION of 30.8%. `CCc1cc(NCCCNS(C)(=O)=O)nc(-c2ccccn2)n1` was tested, and the INHIBITION was 12.4%. In the case of `CCOc1ccccc1N(C)Cc1nccn1C`, the INHIBITION is reported as 52.6%. Work on `Cn1ncc2c(NCC3CCS(=O)(=O)C3)nc(C3CCCC3)nc21` (stereo not given) yielded an INHIBITION of 15.1%. With `Cn1cc(NC(=O)Nc2cccc3cccnc23)ccc1=O` the INHIBITION was 37.9%. Compound `COCCOc1cccc(CNC(=O)CN2CCN(C)CC2C)c1` (stereo not given) has an INHIBITION of 17.883%. `COCCN1CCC12CCN(C(=O)c1ccsc1)CC2` was tested, and the INHIBITION was -20.8%. `Cc1cc(C)c(C(=O)N2CCOC(c3cccs3)C2)c(=O)[nH]1` (stereo not given) gave an INHIBITION of -18.6%. `O=C(c1ccccn1)N1C[C@H]2CC[C@@H](C1)N(C(=O)Cc1cccs1)C2` showed an INHIBITION of 4.13%. For `CCCN1CCN(C(=O)c2cnccn2)[C@H]2CS(=O)(=O)C[C@H]21`, the INHIBITION was 51.8%. `CCN(CC)CCNc1ncc(-c2cc(C)no2)c(-c2ccoc2C)n1` was tested, and the INHIBITION was 33.5%. For `COCCCN(Cc1ccncc1)C(=O)CSc1ccc(F)cc1`, the INHIBITION was 25.8%. `CCC(=O)N(c1ccc(C(=O)OC)cc1C)C(C)C` showed an INHIBITION of 20.9%. `CN1CCCN(c2cnn(Cc3ccncc3)c(=O)c2)CC1` showed an INHIBITION of 54.8%. Work on `O=C(Nc1cccc(CN2CCOC2=O)c1)N1CCCC1` yielded an INHIBITION of 53.8%. `N#Cc1cc(F)c(NCCc2ccc(F)cc2)c(F)c1` gave an INHIBITION of 23.9%. `COC(=O)C1CN(Cc2ccn(-c3ccc(F)cc3)n2)C[C@@H](C)O1` (stereo not given in full) was tested, and the INHIBITION was 16%. `Cn1cc(NC(=O)N2CCC(Cc3ccccc3)CC2)ccc1=O` gave an INHIBITION of 20.45%. Compound `Cc1n[nH]c(C)c1C(N)C(=O)NCCc1csc(C(C)C)n1` (stereo not given) has an INHIBITION of -10.8%. For `COc1ccc(NC(C)C(=O)N2CCN(c3ccccc3)CC2)cn1` (stereo not given), the INHIBITION was 21.6%. For `CCCNC(=O)c1sc(Nc2ccc(Cl)cn2)nc1C`, the INHIBITION was -19.7%. `Cc1nc(C)n(CC2CCCN2CC(=O)Nc2cc(C)on2)n1` (stereo not given) was tested, and the INHIBITION was 40.2%. `CCOc1ccc(CNCCCn2ccnc2)cc1Cl` was tested, and the INHIBITION was -32.1%. Work on `CN(C)[C@@H]1CCN(c2ncccn2)[C@H]1Cc1cccnc1` yielded an INHIBITION of -31.4%. With `CC(=O)N1CCN(C(=O)CN2CCCC2Cn2nc(C)cc2C)CC1` (stereo not given) the INHIBITION was -14.6%. Work on `CSCC(=O)N1CCc2c(cnc(C)c2-c2noc(-c3cscn3)n2)C1` yielded an INHIBITION of 16.7%. `CCn1c(CC2CCN(S(=O)(=O)N3CCCCC3)CC2)nn(C)c1=O` was tested, and the INHIBITION was 0.546%. In the case of `CN(Cc1noc(C2CC2)n1)C1CCCN(c2cccnn2)C1` (stereo not given), the INHIBITION is reported as 5.9%. For `CC(C)NCc1cc2n(n1)CCN(C1CCCCC1)C2`, the INHIBITION was 14.9%. For `CS(=O)(=O)N1CCC(Cc2cnc(Br)cn2)CC1`, the INHIBITION was 33.2%. In the case of `NC(=O)c1cc(NC(=O)N2CCCCCC2)ccc1F`, the INHIBITION is reported as -7.9%. `CNc1snc(C)c1C(=O)NC(C)CC(=O)c1cccs1` (stereo not given) showed an INHIBITION of 44.6%. `CCC(CC)NC(=O)c1cccnc1-n1cccn1` gave an INHIBITION of 55.9%. With `O=C(C1CC1)N1CC2(CCNCC2)C1` the INHIBITION was -1.12%. Work on `CN1CCN(Cc2cn3c(n2)CN(C2CCOCC2)CC3)CC1` yielded an INHIBITION of 11.6%. With `Cc1noc2nc3c(c(C(=O)/N=c4\[nH]ncs4)c12)CCC3` the INHIBITION was 32.8%. `O=C1[C@H]2CN(C3CCOCC3)C[C@H]2CN1Cc1cccnc1` gave an INHIBITION of 92%. Compound `CC(C)C(C)NC(=O)Nc1ccc(F)c(C(N)=O)c1` (stereo not given) has an INHIBITION of 1.75%. With `Cc1cccc(-c2nc(C)nn2CC(=O)NC(C)C2CC2)c1` (stereo not given) the INHIBITION was 33.3%. `Cn1nc(CNc2ncccn2)c2c1CN(c1cnccn1)CC2` showed an INHIBITION of 32.1%. For `CNS(=O)(=O)c1cccc(CNc2ccc(C#N)cn2)c1`, the INHIBITION was -14.9%. For `Cc1noc(C)c1CCC(=O)N1CCOCC1CCc1cnccn1` (stereo not given), the INHIBITION was 25.8%. Work on `Cc1cnc(C(=O)N2C[C@@H]3[C@@H](C2)OCC(=O)N3CC2CCCC2)cn1` yielded an INHIBITION of -18.5%. Work on `Fc1ccccc1CC1CCN(Cc2cscn2)CC1` yielded an INHIBITION of 82.4%. Compound `CCc1nc(CNc2cc(Cl)ccc2OCC2CCCO2)no1` (stereo not given) has an INHIBITION of 93.1%. For `Cc1cnc(C(=O)N2C[C@@H]3CC[C@H]2CN(c2cnccn2)C3)cn1`, the INHIBITION was -55.1%. `COC1CCN(c2ccc(NC(=O)C3CC3)cc2C(F)(F)F)CC1` gave an INHIBITION of 95.8%. `N#CCCN(C(=O)CCc1cscn1)c1ccc2c(c1)OCCO2` gave an INHIBITION of -7.46%. Compound `Cc1cc(C(F)(F)F)nc(CCNC(C)Cn2cncn2)n1` (stereo not given) has an INHIBITION of 8.86%. `Cc1ccc([C@]2(O)CC[C@H]3CN(Cc4cc(C)c(O)c(C)c4)C[C@H]32)nc1` was tested, and the INHIBITION was 45.5%. `CC(CC#N)n1ccc(C(F)(F)F)n1` (stereo not given) was tested, and the INHIBITION was -6.3%. `CN1CCN(Cc2cnc3n2CCN(CCc2ccccc2)C3)CC1` was tested, and the INHIBITION was -18.2%. In the case of `NS(=O)(=O)Cc1cccc(C(=O)N2CCCC(n3cccn3)C2)c1` (stereo not given), the INHIBITION is reported as 14.815%. In the case of `Cc1ncc(-c2ccnc(N3CC[C@H](O)C3)n2)c(-c2cccnc2)n1`, the INHIBITION is reported as -13.7%. `COc1ccccc1CN1CCC(c2nccc(C)n2)C1` (stereo not given) gave an INHIBITION of 38.3%. Work on `Cc1oncc1C(=O)N1CC[C@H]2[C@@H]1CCC(=O)N2CC1CCOCC1` yielded an INHIBITION of 56.4%. With `Cc1cccc(S(=O)(=O)NCC(C)N2CCN(C)CC2)c1Cl` (stereo not given) the INHIBITION was -38.2%. For `NC(=O)c1c[nH]nc1NCc1ccc2c(c1)OCO2`, the INHIBITION was 4.35%. For `Cc1cnn(CC2CN(Cc3cccc(OC(C)C)c3)CCO2)c1` (stereo not given), the INHIBITION was 70.3%. `O=C(CNCC1CCCN1c1cccnn1)NCCc1cccs1` (stereo not given) was tested, and the INHIBITION was 28%. `O=C(c1ccco1)N1CCO[C@@H]2CN(c3ccccc3)CC[C@@H]2C1` showed an INHIBITION of 84.7%. Compound `CCCOc1ccc2c(c1)OCC(CNC1CCc3ncnn3C1)=C2` (stereo not given) has an INHIBITION of 42.1%. `CCO[C@@H]1CC[C@H]2[C@H]1OCCN2Cc1ccc(F)cc1` gave an INHIBITION of 8.52%. `CCN1CCN(CCNC(=O)c2sc(C)nc2C)CC1` gave an INHIBITION of 1.75%. `Cc1nc(NCc2scnc2-c2ccccc2)cc(C2CCNCC2)n1` was tested, and the INHIBITION was 24.3%. In the case of `CCOCCCn1c(NC(=O)c2cnn(C)c2)nc2ccccc21`, the INHIBITION is reported as -4.73%. For `CC(=O)c1c(C)nn(CC(=O)N2Cc3cnc(C(C)(C)C)nc3C2)c1C`, the INHIBITION was -10.4%. With `CN(c1ccc(Cl)c(C(=O)NCCCN2CCOCC2)c1)S(C)(=O)=O` the INHIBITION was 63.3%. `CC(C)OCCCN(Cc1ccncc1)Cc1cccc(F)c1F` gave an INHIBITION of -12.9%. Compound `CCS(=O)(=O)NCC1OCCc2cn(CC3CCOCC3)nc21` (stereo not given) has an INHIBITION of 66.8%.
